# Test results as given in PubChem BioAssay (NCI).
# This is part of a sample that, as a whole, favours compounds with a hit. Of some 83,000 tested, about 20% had one in any assay.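 Assay: single dose, 48 h. Readout: percent growth (0 = no net growth; negative = cell death). Active: <10.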 A number with no mark means an inactive call. Calls of active or inactive are those of the source.
# System: OVCAR-5 ovarian
# Assay: NCI-60 one-dose screen, 48 h (100 = growth as untreated, 0 = no growth, -100 = all killed)
# Conditions: 10 µM
# Method: Growth inhibition of the OVCAR-5 human tumor cell line is measured as a screen for anti-cancer activity. Cells are grown in 96 well plates and exposed to the test compound for 48 hours. Compounds are tested at a single concentration, which is 10^-5 M for most compounds. The reported endpoint is percent growth (GI% or GIPRCNT), where numbers from 0 - 100% represent growth inhibition, and numbers from -100% - 0 represent cell death. For example, a value of 40 represents 60% growth inhibition. A value of 0 means no net growth occurred over the course of the experiment. A value of -40 indicates 40% of cells at the beginning of the experiment died by the end of the experiment. A value of -100 means all cells are dead at the end of the experiment.
# NCI-60 Human Tumor Cell Lines Screen was performed using the standard one-dose NCI protocol, which is described in more detail at https://dtp.cancer.gov/discovery_development/nci-60/default.htm.
# Compounds with GIPRCNT values below 10 were considered active. Activity score was based on GIPRCNT using the following formula: […]
# Score is 0 for GIPRCNT values of 100 or above, 50 for GIPRCNT values of 0, and 100 for GIPRCNT values of -100.
row,Structure (SMILES),growth
1,O=C(CN1CCN(c2ncnc3c2cnn3-c2ccccc2)CC1)Nc1nncs1,-4.09% (active)
2,O=C(Nc1cccc(C(F)(F)F)c1)c1cncc(C#Cc2cnc3cccnn23)c1,56.3%
3,Cc1ccc(CNC(=O)Cc2ccc3c(c2)CN(C2CCC(=O)NC2=O)C3=O)cc1 (stereo not given),29.5%
4,Cc1cc(C)nc(NS(=O)(=O)c2ccc(N/C(N)=N/c3nccc(-c4cccs4)n3)cc2)n1,107%
5,COc1ccc(/C=N/N=C(\C)c2ccc3c(c2)Nc2ccccc2S3)cc1O,71.4%
6,CC(=O)c1ccc(NC(=O)NCn2c(=O)[nH]c3ccccc3c2=O)cc1,107%
7,O=C1Nc2ccc(Cl)cc2/C1=C/c1cccc(OCc2ccccn2)c1,-45.2% (active)
8,Cc1noc2c(Cc3ccccc3)nn(CC(=O)N/N=C/c3ccc(F)cc3)c(=O)c12,93.7%
9,CC1=C(C(=O)OC(C)C)C(c2ccc(O)cc2)NC(=S)N1 (stereo not given),116%
10,O=C(c1ccc(Cl)cc1)C1[C@H](c2ccc(Br)cc2)[C@@H](c2ccccc2)NC12C(=O)Nc1ccc(Br)cc12 (stereo not given in full),-91.2% (active)
11,CC(=O)Oc1ccccc1C(=O)Oc1ccc(C(=O)/C=C/c2ccncc2)cc1,62.7%
12,CCOc1ccc(Nc2nc3ccccc3nc2Nc2ccc(OCC)cc2)cc1,107%
13,COc1ccccc1C(=O)NNC(=O)CSc1nc2c(c(=O)[nH]1)CCCC2,108%
14,C/C(=C\c1ccc(O)cc1O)c1ccc2ccc(O)cc2[o+]1,192%
15,Cc1ccc(C(C)C)cc1NC(=O)c1ccccc1O,96.2%
16,O=C(CNc1nc(-c2ccccc2)cs1)Nc1ccc([N+](=O)[O-])cc1,-39.6% (active)
17,O=C(Nc1cccc(C(F)(F)F)c1)c1cncc(C#Cc2cnc3ccc(N4CCOCC4)nn23)c1,1.83% (active)
18,CCN1CCN(c2ccc(NC(=O)Nc3ccc4c(c3F)CCN4c3ccnc(C(=O)NC)c3)cc2C(F)(F)F)CC1,57.5%
19,CC(=O)Nc1nc(-c2ccc(N3CCN(C)CC3)c(NS(=O)(=O)c3cccc4c(N(C)C)cccc34)c2)cs1,83.4%
20,COc1ccc(N(C)c2cc(C#N)nc3ccccc23)cc1/C=C/C(=O)NO,-46.2% (active)

row,Structure (SMILES),growth
1,CCCS(=O)(=O)c1oc(-c2ccc(F)cc2)nc1S(=O)(=O)c1ccc(F)cc1,-68.3% (active)
2,O=C(Nc1ccc(I)cc1F)c1cc(-c2ccc(F)cc2F)ccc1O,3.54% (active)
3,C=C1CCC2C3(C)COC(c4cc(F)cc(F)c4)OC3CCC2(C)C1C/C=C1/C(=O)OCC1O (stereo not given),-21.3% (active)
4,CCOc1ccc(/C=N/NC(=O)Cn2nc(Cc3ccccc3)c3onc(C)c3c2=O)cc1,60.9%
5,Cc1ccc(-c2nc3ccc(C(=O)N=Nc4c(O)[nH]c5ccc(Br)cc45)cc3[nH]2)cc1,62.8%
6,O=C(c1ccc(Cl)cc1)C1[C@H](c2ccccc2Br)[C@@H](c2ccccc2)NC12C(=O)Nc1ccc(Br)cc12 (stereo not given in full),19.2%
7,OCCCNc1oc(-c2ccccc2)nc1[P+](c1ccccc1)(c1ccccc1)c1ccccc1,26.2%
8,Cc1ccc(C(=O)NNC(=O)CSc2nc3ccccc3c(=O)[nH]2)cc1,104%
9,CCCCCCCCCCCCCCCCCCCC(=O)NCCc1c[nH]c2ccc(OC(=O)NOCCOCCOCCOCCOCCOCCOCCOCCOCCOCCOCCOCCOCCOCCOCCOCCOCCOCCOCCOCCOCCOCCOC)cc12,-5.89% (active)
10,COc1ccc2nc(Cl)c(-c3cc(-c4ccccc4)nc(=O)[nH]3)cc2c1,93.1%
11,Cc1cc(C)nc(NS(=O)(=O)c2ccc(N/C(N)=N/c3nccc(-c4ccccc4)n3)cc2)n1,76.1%
12,C#Cc1ccc(S(=O)(=O)Nc2cccc(-c3csc(NC(C)=O)n3)c2)cc1,101%
13,Cc1cc(C(F)(F)F)ccc1C(=O)Nc1sc2c(c1C#N)CCC(=O)C2,-33.3% (active)
14,O=C(c1ccc(O)cc1)C1[C@H](c2ccccc2Br)[C@@H](c2ccccc2)NC12C(=O)Nc1ccc(Cl)cc12 (stereo not given in full),-2.71% (active)
15,COc1cccc(/C=N/NC(=O)c2ccc3nc(-c4ccc(Cl)cc4)[nH]c3c2)c1O,-63% (active)
16,Brc1ccc(/C=C/c2n(Cc3ccc4ccccc4c3)c3ccccc3[n+]2Cc2ccc3ccccc3c2)cc1,-91.1% (active)
17,CN1CCN(Cc2ccc(C(=O)Nc3cccc(Nc4ccc5c(O)cccc5n4)c3)cc2C(F)(F)F)CC1,-48.7% (active)
18,CCOC(=O)N/C(=C1/OCCN1C)[P+](c1ccccc1)(c1ccccc1)c1ccccc1,85.1%
19,CS(=O)(=O)Nc1ccc(-c2ccc3c(c2)ncn3-c2ccc(NC(=O)Nc3ccc(Br)cc3)cc2)cc1,20.1%
20,O=C(CNc1nc(-c2ccccc2)cs1)Nc1ccc(Br)cc1,-96.3% (active)
